21 compounds from PubChem BioAssay (NCATS) can be followed below.

Records with an inconclusive call do not appear. A call without a number means that no potency is given here. Calls of active or inactive are those of the source. The call rests on the fitted dose curve; in most records, active means well fitted curve in the direction sought with a large enough effect; inconclusive means small, poorly fitted or top-dose-only effect, or another doubt; inactive means no such curve, though single readings can be large; an effect the other way counts as inactive or inconclusive.
Potency means the concentration at half of the fitted maximal effect.

Chain of Nuclear receptor subfamily 1 group I member 3 (Homo sapiens) (Q14994 whole entry, looked up): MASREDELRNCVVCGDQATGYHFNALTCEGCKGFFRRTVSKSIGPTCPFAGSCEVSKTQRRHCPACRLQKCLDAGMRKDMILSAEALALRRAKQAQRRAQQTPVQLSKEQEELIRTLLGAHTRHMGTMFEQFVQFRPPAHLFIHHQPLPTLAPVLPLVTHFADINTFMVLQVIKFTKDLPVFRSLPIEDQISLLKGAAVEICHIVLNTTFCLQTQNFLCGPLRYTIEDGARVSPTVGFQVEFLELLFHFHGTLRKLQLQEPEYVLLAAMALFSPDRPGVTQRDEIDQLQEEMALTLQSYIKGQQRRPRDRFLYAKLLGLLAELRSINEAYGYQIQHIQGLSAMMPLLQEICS

For the first experiment, the target named is Nuclear receptor subfamily 1 group I member 3 (Homo sapiens) (UniProt Q14994). Put plainly: qHTS for Constitutive Androstane Receptor (CAR) Agonist screened against the NCATS CANVASS Library (AID 1347373).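 Further: every well also contained 1.5 µM PK11195 alongside the test compound.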 Conditions: HepG2-hCAR-CYP2B6 luciferase reporter, ONE-Glo luminescence; series mostly up to 46.1 µM. The method, boiled down:
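HepG2 cells stably carrying hCAR and a CYP2B6-2.2kb luciferase reporter, treated 24hr at 37C with compounds plus 1.5uM PK11195; activation by ONE-Glo luminescence, viability by CellTiter-Fluor.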
(qHTS replaces the single test concentration by a dilution series.)
As for `O=c1cc(-c2ccc(O)c(O)c2)oc2cc(O[C@@H]3O[C@H](CO)[C@@H](O)[C@H](O)[C@H]3O)cc(O)c12`, the Potency result was “inactive”. On the same count and under the same terms, to `C/C1=C/[C@@H](C)[C@H](O)[C@@H](O)/C=C/CC/C=C/C(=O)O[C@@H]1[C@H](C)C(=O)CCCC1CC(=O)NC(=O)C1` belongs “inactive”; to `CN1CC[C@]2(c3cccc4c3N[C@H]3N(C)CC[C@@]43[C@]34CCN(C)[C@H]3Nc3ccccc34)c3ccccc3N[C@H]12`, “inactive”.

For `CC[C@H]1[C@H](C)[C@H](c2cc(OC)c(OC)cc2OC)[C@@H](C)[C@H](c2cc(OC)c(OC)cc2OC)[C@@]12C=C(OC)C(=O)C=C2OC`, the Potency entry was “inactive”.

`COc1cc2c(cc1OC)[C@@H](c1ccc3c(c1)OCO3)C(C)C(C)C2=O` (stereo partly drawn): the Potency was 18.6 µM (active). On the same count and under the same terms, under `C/C=C(/C)c1c(Cl)c(O)c(C)c2c1Oc1c(Cl)c(O)c(Cl)c(C)c1C(=O)O2` stands “inactive”; under `CC(C)C[C@@H]1c2c(O)c(C=O)c(O)c(C=O)c2O[C@]2(C)C=C[C@@H](C(C)C)C[C@H]12`, “inactive”; under `C/C=C(/C)c1cc(O)c(C)c2c1Oc1cc(O)cc(C)c1C(=O)O2`, “inactive”.

Turning to `CC(C)[C@]12CC[C@@]3(C)[C@H](C)CC[C@H](O)[C@@]3(CC1)c1cc3c(cc12)[nH]c1ccccc13`, the Potency result was “inactive”. The same measure, in the same setting: to `C[C@H]1C=C[C@H]2CCCC[C@@H]2[C@H]1C(=O)[C@H]1CC2=C(C(=O)O)CCN2C1=O` belongs “inactive”; to `C/C=C(/C)c1c(Cl)c(OC)c(C)c2c1Oc1c(Cl)c(O)c(Cl)c(C)c1C(=O)O2`, “inactive”. In the case of `C/C(=C\CC[C@@H](C)[C@H]1CC[C@]2(C)C3=CCC4C(C)(C)[C@@H](O)C[C@@H](O)[C@]4(C)C3[C@H](O)C[C@@]12C)CO` (stereo partly drawn), the Potency result was “inactive”. Turning to `COC12OC1(C13OC1(OC)C(=O)c1cc4cc(C)oc(=O)c4c(O)c1C3O)C(O)c1c(cc3cc(C)oc(=O)c3c1O)C2=O` (stereo not drawn), the Potency entry was “inactive”.

On to `CO[C@H]1[C@@H](OC(=O)/C(C)=C\[C@@H]2O[C@@H]2[C@H]2O[C@H]2C)[C@H](O)[C@H](OCC23C[C@@H]4[C@H](C)CC[C@H]4C4(C=O)CC2C=C(C(C)C)C34C(=O)O)O[C@@H]1C` (stereo partly drawn), for which the Potency result was “inactive”.

Tested on in the next experiment: not listed separately
The experiment in a line: qHTS for Hypoxia signaling pathway (HIF-1) antagonists against the NCATS CANVASS Library (AID 1347374). Further: nearly all actives have a fitted effect of over 60% in size. Conditions: HRE-bla ME-180 cells, HIF-1 beta-lactamase reporter, CoCl2; series mostly up to 38.3 µM. The method, boiled down:
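HRE-bla ME-180 cells in medium with 0.5% dialyzed FBS received compounds (11-point series) plus CoCl2 (60 uM addition stock) for 17 hrs at 37C. Beta-lactamase activity read with CCF4 (405 nm ex, 460/530 nm em); CellTiter-Glo viability measured in same wells.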
Regarding `C/C=C/C1C=CC2CC(C)CC(C)C2C1C(=O)CC(=O)NC(CO)C/C=C/CCCCC` (stereo not drawn), the Potency was 29.8 µM (active). Consider `C=C1CC[C@@H](Br)C(C)(C)[C@]12CC=C(C)C(=O)C2`, for which the Potency result is “inactive”. The same measure, in the same setting: to `COc1cc(/C=C/C(=O)OC[C@@H](Cc2ccc(O)c(OC)c2)[C@@H](COC(=O)/C=C/c2ccc(O)c(OC)c2)Cc2ccc(O)c(OC)c2)ccc1O` belongs 7.47 µM (active); to `COc1c(O)cc2c(c1O)C(=O)c1c(coc1C)C2=O`, 14.9 µM (active); to `C=C[C@](Cl)(CBr)CCC=C(C)C`, “inactive”.

For the compound `C[C@]12CCC[C@](C)(C(=O)O)[C@@H]1CC[C@@]1(C)c3cocc3CC[C@H]21`, the Potency result was “inactive”. The same measure, in the same setting: under `CCC(=O)N[C@@H](C[C@H](C)C(Cl)(Cl)Cl)C(=O)N1C(=O)C=C(OC)[C@@H]1CC(C)C` stands “inactive”. `O=c1cc(-c2ccc(O)c(O)c2)oc2cc(O[C@@H]3O[C@H](CO)[C@@H](O)[C@H](O)[C@H]3O)cc(O)c12`: the Potency entry is “inactive”. The same measure, in the same setting: to `C/C=C(/C)c1c(Cl)c(O)c(C)c2c1Oc1c(Cl)c(O)c(Cl)c(C)c1C(=O)O2` belongs 10.6 µM (active); to `C[C@H]1C=C[C@H]2CCCC[C@@H]2[C@H]1C(=O)[C@H]1CC2=C(C(=O)O)CCN2C1=O`, “inactive”.

Regarding `C/C=C(/C)c1c(Cl)c(OC)c(C)c2c1Oc1c(Cl)c(O)c(Cl)c(C)c1C(=O)O2`, the Potency was 10.6 µM (active). On the same count and under the same terms, under `C/C(=C\CC[C@@H](C)[C@H]1CC[C@]2(C)C3=CCC4C(C)(C)[C@@H](O)C[C@@H](O)[C@]4(C)C3[C@H](O)C[C@@]12C)CO` (stereo partly drawn) stands 14.9 µM (active); under `COC12OC1(C13OC1(OC)C(=O)c1cc4cc(C)oc(=O)c4c(O)c1C3O)C(O)c1c(cc3cc(C)oc(=O)c3c1O)C2=O` (stereo not drawn), 14.9 µM (active). Same read-out and setting: to `CO[C@H]1[C@@H](OC(=O)/C(C)=C\[C@@H]2O[C@@H]2[C@H]2O[C@H]2C)[C@H](O)[C@H](OCC23C[C@@H]4[C@H](C)CC[C@H]4C4(C=O)CC2C=C(C(C)C)C34C(=O)O)O[C@@H]1C` (stereo partly drawn) belongs “inactive”.
